# A selection: hits, their analogues and other compounds. The true share with any hit is near 7.1%.
# SW480 rereplic – DNA re-replication induction in SW480 cells; 340,000 compounds, 1.8% hits; AID 624297; SW480 DNA re-replication, Hoechst DNA content imaging, 48 h; Potency, µM (doses to about 46.1 µM), for inactives: at the highest dose re-replication activation, most hits filed as activators; note: potency is the fitted concentration of half-maximal effect; % of control where 0% means no effect; nearly all actives have a fitted effect of over 55% in size
#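 Quantitative HTS format with DMSO vehicle controls; 48 hr drug incubation at 37 C, then 40 min Hoechst staining and scanning imager measurement at 405 nm excitation.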
# PINK1 modulator – changes PINK1 expression | PINK1 immunofluorescence, high-content cytometry, 24 h | Potency, µM (series often up to 76.6 µM), for the others: at the highest dose activation (PINK1 increase), actives largely listed as activators | 410,000 compounds, 0.2% hits | AID 624263; active = well fitted activation curve with a large enough effect; inconclusive = small, poorly fitted or top-dose-only effect; cell line not stated here; note: potency is the fitted concentration of half-maximal effect; % of control where 0% means no effect; nearly all actives have a fitted effect of over 65% in size
#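 Stable cell line, 250 cells/well, 12 h attachment; compounds pinned at 5 concentrations, 24 h; CCCP control. Fixed with nuclear dye, primary antibodies 12 h at 10 degrees C, secondary plus cell stain; laser-scanning cytometer read.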
# S2 tox – cell viability loss in ATXN counter-screen; S2 cells (HEK-293 line with an ATXN2-luciferase reporter) viability, CellTiter-Fluor protease fluorescence, 24 h; Potency, µM (top dose mostly 56.7 µM), most hits filed as cytotoxic; 400,000 compounds, 0.49% hits; note: potency is the fitted concentration of half-maximal effect; nearly all actives have a fitted effect of over 40% in size
# IL-1B inflam inh – inhibitors of inflammasome signaling (IL-1 beta secretion) | AID 743279 | THP-1 LPS/ATP IL-1B secretion, AlphaLISA, 16 h; active compounds read low | 360,000 compounds, 4.7% hits | activity change, % at 57.5 µM; in the data active = activity change below about -50%; inconclusive = mostly about -30% to -49%; note: % is set by controls: 0 for no effect and ±100 for the full control effect
#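 Secreted IL-1B measured by AlphaLISA bead assay after 16 h compound exposure of THP-1 cells; compounds (final up to 57.5 uM) added 1 h before LPS (250 ng/mL) and ATP (1.25 mM) stimulation; lower signal means less secretion.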
# ATXN2 expr inh – inhibitors of ATXN2 expression; HEK-293 ATXN2-luciferase reporter, luminescence, 24 h; Potency, µM (top dose mostly 57 µM), inactives show at the top dose activity change, negative = inhibition, actives largely listed as inhibitors; 360,000 compounds, 0.72% hits; note: potency is the fitted concentration of half-maximal effect; % is set by controls: 0 for no effect and ±100 for the full control effect; nearly all actives have a fitted effect of over 55% in size
#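 qHTS (up to 57 uM final) was run with 24 h compound exposure of reporter cells at 37 °C. Each well was multiplexed: SteadyGlo luminescence measured ATXN2-luciferase expression after a fluorogenic Gly-Phe-AFC viability readout (25 uM final).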
# MCF10A rereplic – inducers of DNA re-replication in MCF 10A breast cells | 350,000 compounds, 2.9% hits | AID 624296 | MCF 10A DNA re-replication, Hoechst nuclear intensity, 48 h | Potency, µM (highest dose often 46.1 µM), inactives show at the top dose activity, positive = re-replication, hits mostly activators; note: potency is the fitted concentration of half-maximal effect; % of control where 0% means no effect; nearly all actives have a fitted effect of over 50% in size
# * marks the source's active call; other numbers are inactive results; i = inactive; ? = inconclusive; nt = no result shown; ! = not active in a repeat; [ ] = dose if it differs, or a comment. Unless noted, calls come from the whole dose curve; as a rule, active = well fitted curve in the direction sought with a large enough effect; inconclusive = small, poorly fitted or top-dose-only effect, or another doubt; inactive = no such curve, though single readings can be large; an effect the other way counts as inactive or inconclusive.
SMILES,SW480 rereplic,PINK1 modulator,S2 tox,IL-1B inflam inh,ATXN2 expr inh,MCF10A rereplic
COc1ccc(Br)cc1CNC(=O)CN1C(=O)c2cccnc2Oc2ccc(C)cc21,nt,4%,nt,nt,nt,nt
COc1ccc(C2=Nc3nc(-c4ccccc4)cn3C(c3ccc(OC)cc3)C2)cc1 (centres undefined),16µM*,2%,nt,-23,nt,?
CC(C)Cc1ccc(C(C)C(=O)OCc2ccccn2)cc1 (centres undefined),nt,nt,i,nt,2%,nt
Cc1cccn2c(=O)c3cc(C(=O)NCCN4CCOCC4)c(=N)n(CCc4ccccc4)c3nc12,2.6µM*,-2%,i,-63*,-23%,2.6µM*
COc1ccc(CN(C(=O)/C=C/C(=O)c2ccc(OC)cc2O)C(C(=O)NC2CCCCC2)c2ccncc2)cc1 (centres undefined),?,3%,?,?,-4%,14%
Cn1c(C(=O)NCc2cccc(F)c2)cc2cc(S(=O)(=O)N3CCCCC3)ccc21,nt,3%,nt,nt,nt,nt
O=C(NC(c1ccc(-c2ccccc2)cc1)c1cnccn1)C1CCN(Cc2ccc(Cl)c(Cl)c2)CC1 (centres undefined),nt,0%,?,-21,0%,nt
Nc1ccc2nc(-c3cccc(-c4nc5ccc(N)cc5[nH]4)c3)[nH]c2c1,4%,1%,i,39,8%,-7%
COc1ccc(CN2CCN(C(=O)c3cccc4ccccc34)CC2)cc1OC,6.5µM*,2%,?,-15,-43%,0.65µM*
Cc1ccccc1NC(=O)CSc1nc2cc3c(cc2cc1C)CCC3,6.5µM*,6%[38.3 µM],i,41,-20%,?
O=C(NCC1COc2ccccc2O1)c1ccc(NC(=O)C(c2ccccc2)c2ccccc2)cc1 (centres undefined),23µM*,5%,?,9,nt,?
COc1cc(C2Nc3cc(C)c(C)cc3NC3=C2C(=O)CC(C)(C)C3)ccc1OC(C)=O (centres undefined),12%,2%,i,0,5%,9%
Cc1ccc(/C=N/NC(=O)NC2CCCCC2)o1,-6%,4%,i,-15,19%,-2%
COc1cccc(/C=C/c2nc(C#N)c(NCC(C)C)o2)c1,21µM*,1%,nt,?,nt,3.3µM*
Oc1ccc(Br)cc1C1C=C(c2ccc3c(c2)OCO3)NC(c2c(F)cccc2Cl)N1 (centres undefined),nt,5%,nt,nt,nt,nt
O=C(OCn1ncc(Cl)c(Cl)c1=O)c1ccc(C(F)(F)F)cc1,6.5µM*,-5%,?,-99*,?,6.5µM*
O=C1Nc2ccc([N+](=O)[O-])cc2OC1CCN1CCN(Cc2ccc3c(c2)OCO3)CC1 (centres undefined),-1%,0%,i,-51*,-8%,-2%
COc1cccc(-c2nnc(NC(=O)c3ccc4ncsc4c3)o2)c1,-12%,4%,i,7,-29%,6.5µM*
CC(C)(C)c1ccc(C(=O)N2CCNCC2)cc1,-7%,-1%,i,-3,3%,8%
CCCCOc1ccc(C(=O)N/N=C/c2cn[nH]c2-c2ccc(OC)c(OC)c2)cc1,-7%,3%,?,-56*,?,9%
CCc1ccccc1NC(=O)Cn1c(=O)ccc2cc(S(=O)(=O)N3CCCC3)ccc21,nt,-3%,i,nt,-2%,nt
CC(/C=N/n1c(-c2ccco2)n[nH]c1=S)=C\c1ccco1,-6%,0%,i,0,-8%,-2%
CCc1ccc(Nc2ncc3c(n2)CC(C)(C)CC3=O)cc1,-125%,0%,i,-61*,19%,?
CCOC(=O)C1CCCN(c2cc(C)nc3c(-c4ccccc4OC)c(C)nn23)C1 (centres undefined),nt,0%,i,nt,11%,nt
COc1ccc2ccccc2c1CN1CCC2(CCC(CNC(=O)c3ccccc3)O2)CC1 (centres undefined),nt,0%,?,nt,nt,nt
SMILES,SW480 rereplic,PINK1 modulator,S2 tox,IL-1B inflam inh,ATXN2 expr inh,MCF10A rereplic
COc1ccc(CCN(Cc2cc3cccc(C)c3[nH]c2=O)C(=O)NC2CCCCC2)cc1OC,7%,-1%,?,-68*,-14%,3%
CC(C)(C)Cc1c(-c2cccc(Br)c2)nc2ccc(Cl)cn12,nt,?,i,0,9%,nt
CCN(CC)CCn1c(=N)n(CC(O)COc2ccccc2C)c2ccccc21 (centres undefined),nt,-2%,nt,nt,nt,nt
CCOC(=O)C1CCCN(C(=O)c2cccc(N3C(=O)c4ccccc4C3=O)c2)C1 (centres undefined),-9%,2%,i,-6,nt,2%
CCOc1ccc2[nH]c3c(NCCC(C)C)ncnc3c2c1,?,?,i,-68*,?,12µM*
COc1ccc(-c2[nH]c3ccccc3c2SCCN)cc1,?,5%,i,-59*,-24%,-2%
CCN(CCCNC(=O)CSc1cc(=O)n(CC)c2ccccc12)c1cccc(C)c1,nt,1%,?,nt,-13%,nt
CSc1nsc(/C=C/Nc2ccc(C)c(C)c2)c1C#N,18µM*,3%,?,7,nt,1.2µM*
CCOC(=O)c1c(C)nc2sc(C(N)=O)c(N)c2c1-c1ccc(OC)cc1,2%,-2%,i,-3,-5%,9%
COc1ccc(S(=O)(=O)N2CCCCCC2)cc1N(C)S(=O)(=O)c1ccccc1,0%,0%,i,-4,-10%,12µM*
COc1ccccc1/C=C/c1nc(C#N)c(NCc2ccccc2)o1,nt,12%,nt,nt,nt,nt
CCN(CC)c1ccc(C(=O)N/N=C(\C)c2ccc(O)cc2)cc1,-4%,0%,?,-6,-15%,8.2µM*
COc1ccc(CCNC(=O)c2ccc(Cn3c(=O)c4ccccc4n(Cc4cccc(Cl)c4)c3=O)cc2)cc1OC,nt,1%,?,nt,-14%,nt
CC1Cc2ccccc2N1C(=O)c1ccc2snnc2c1 (centres undefined),-2%,nt,i,-87*,6%,-28%
COc1cc(OC)c(OC)cc1/C=C/c1nccc2ccccc12,nt,11%,nt,nt,nt,nt
CN(C)S(=O)(=O)Nc1ccc(Cc2ccncc2)cc1,nt,-1%,i,11,nt,nt
